A selection: hits, their analogues and other compounds. The true share with any hit is near 2.4%.
D2 antag – HTS Assay for Allosteric Antagonists of the Human D2 Dopamine Receptor: Primary Screen for Antagonists. 340,000 compounds, 2% hits. HEK293 TREx D2 cells, calcium flux, dopamine EC80. D(2) dopamine receptor (Homo sapiens), P14416. inhibition, % at 10 µM; in the data active = inhibition above about 30%; inactive = below that, where a call was filed; note: 0% is about no effect
Target sequence (P14416 whole entry, looked up): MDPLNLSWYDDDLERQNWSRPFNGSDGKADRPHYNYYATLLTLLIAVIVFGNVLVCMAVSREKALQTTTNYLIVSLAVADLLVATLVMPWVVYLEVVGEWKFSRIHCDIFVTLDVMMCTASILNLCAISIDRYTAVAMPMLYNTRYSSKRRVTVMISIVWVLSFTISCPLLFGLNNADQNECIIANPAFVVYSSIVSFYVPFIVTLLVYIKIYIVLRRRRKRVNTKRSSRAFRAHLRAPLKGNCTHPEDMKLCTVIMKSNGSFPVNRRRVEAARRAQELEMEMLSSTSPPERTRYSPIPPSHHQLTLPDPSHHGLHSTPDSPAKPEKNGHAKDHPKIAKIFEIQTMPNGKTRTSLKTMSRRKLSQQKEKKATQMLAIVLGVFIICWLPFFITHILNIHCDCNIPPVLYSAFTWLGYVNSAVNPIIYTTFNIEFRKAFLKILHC
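Antagonism is scored as inhibition of an EC80 dopamine-evoked calcium signal in a force-coupled, tetracycline-inducible HEK293 T-REx D2 line, with compound present 180 s before agonist.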
D2 ag-1 – HTS Assay for Allosteric Agonists of the Human D2 Dopamine Receptor: Primary Screen for Agonists; activation, % at 2 µM; HEK293 T-REx D2 cells, calcium flux agonist mode; 340,000 compounds, 0.53% hits; AID 485358, 2010; D(2) dopamine receptor (Homo sapiens), P14416;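 active = activation over 3 SD above normal in the single-dose calcium agonist read, cut at about 30% in these data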; note: 0% is about no effect
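Tetracycline-induced HEK293 Trex cells with D2 receptor force-coupled to calcium signaling, plated overnight at 30 C and loaded with no-wash calcium dye. Calcium flux read kinetically for 180 s after compound addition; responses flag agonists.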
D2 ag-2 – Beta-Arrestin HTS for Positive Allosteric Modulators of the Human D2 Dopamine Receptor: Agonists | DiscoveRx PathHunter D2 beta-arrestin, luminescence, 90 min; 100% = 57 uM dopamine signal | activation, % (no concentration beside the values) | 360,000 compounds, 0.084% hits; in the data active = activation above about 40%; inconclusive = between about 15% and that limit
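DiscoveRx PathHunter D2 beta-arrestin cells (2,100/well) attached overnight, then compound-stimulated 90 min at 37 C in HBSS/10 mM HEPES/0.1% Tween-20 buffer; beta-galactosidase complementation read by luminescence after 1 h at ambient temperature. Dopamine 57 uM final (EC100) as control.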
D2 PAM-1 – Beta-Arrestin HTS for Positive Allosteric Modulators of the Human D2 Dopamine Receptor: Potentiators. D(2) dopamine receptor (Homo sapiens), P14416. DiscoveRx D2 beta-arrestin cells, luminescence, 90 min; 100% = 57 uM dopamine signal. potentiation, % (test concentration not listed). 360,000 compounds, 0.23% hits; in the data active = potentiation above about 50%; inconclusive = mostly about 30% to 49%
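PathHunter beta-arrestin assay in DiscoveRx D2 cells. Compounds were added with an EC20 of dopamine (50 nM final) for 90 min at 37 deg C. Luminescence was read 1 h after detection reagent, with 57 uM dopamine as the EC100 control.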
D2 PAM-2 – HTS Assay for Positive Allosteric Modulators of the Human D2 Dopamine Receptor: Primary Screen for Potentiators; AID 485347, 2010; potentiation, % at 10 µM; HEK293 T-REx D2, calcium flux, EC20 dopamine potentiation; 340,000 compounds, 0.34% hits;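 active = potentiation over 3 SD above the plate norm, cut at about 30% in these data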; note: 0% is about no effect
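Calcium flux readout, no-wash dye, 1 read/s. Inducible HEK293 Trex D2 line, overnight 30 C. Compound alone 180 s (agonist flags), then EC20 dopamine, another 180 s to score potentiation.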
D3 arrestin ag – qHTS of D3 Dopamine Receptor Agonist: D3 Dopamine Receptor B-arrestin Agonist Confirmatory Assay. shares compounds with D2 ag-1. DiscoveRx D3 beta-arrestin cells, luminescence, 90 min. Potency, µM (highest dose often 76.9 µM), for inactives: at the highest dose activation, usual class: activators. 2,300 compounds, 4% hits. AID 720506, 2013;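 note: potency is the fitted concentration of half-maximal effect; 100% = dopamine control response; nearly all actives have a fitted effect of over 70% in size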
D2 ag-3 – qHTS of D3 Dopamine Receptor Agonist: D2 Dopamine Receptor B-arrestin Agonist Counterscreen; shares compounds with D2 ag-1; DiscoveRx PathHunter D2 beta-arrestin, luminescence, 90 min; response scale: percent relative to full dopamine signal; Potency, µM (doses to about 76.9 µM), for inactives: at the top dose activation, actives largely listed as activators; 2,300 compounds, 5.9% hits; AID 720507, 2013; note: potency is the fitted concentration of half-maximal effect; % of control where 0% means no effect; nearly all actives have a fitted effect of over 70% in size
Numbers without * were called inactive; ? = inconclusive; · = not tested or not shown. Unless noted, calls come from the whole dose curve; as a rule, active = well fitted activation curve with a large enough effect; inconclusive = small, poorly fitted or top-dose-only effect; inactive = flat fitted curve, though single readings scatter.

SMILES	D2 antag	D2 ag-1	D2 ag-2	D2 PAM-1	D2 PAM-2	D3 arrestin ag	D2 ag-3
O=C(C1CCC(Cn2c(=O)c3sccc3n(Cc3cccc(F)c3)c2=O)CC1)N1CCCCC1 (configuration not stated)	·	0.2	·	·	15.7	·	·
CCC1CCCCN1CCCNC(=O)c1[nH]c2ccccc2c1Sc1ccc(Cl)cc1 (configuration not stated)	·	-1.2	·	·	-9.4	·	·
Cc1ccc(NC(=O)Cn2nnc(-c3nc(-c4ccc(Cl)cc4)no3)c2N)cc1C	·	0.9	·	·	7.1	·	·
O=C(C[n+]1ccccc1)N/N=C/c1cc(Br)ccc1F	-6.8	0.4	-4.7	-32.6	-19.0	·	·
CCOc1ccccc1N1CCN(Cc2cccc(OC)c2OC)CC1	87.4*	26.2	2.0	4.0	-31.6	-22.0%	-2.7%
CCc1nn(CC(=O)NC(C)C)c(=O)c2cc3cc(F)ccc3n12	·	0.2	·	·	13.3	·	·
C[C@@H]1CCCCCCCCC(=O)OCCN1C(=O)OC(C)(C)C	12.6	0.9	-1.1	0.1	-3.9	2.5%	2.0%
CCSc1nnc(NC(=O)c2cnccn2)s1	12.0	0.1	0.1	-1.5	-1.5	·	·
COc1ccc(C(C(=O)NC2CCCCC2)N(C(=O)CCl)c2ccc(C)cc2)cc1 (configuration not stated)	-4.8	2.9	-7.8	15.0	1.5	·	·
CCOc1ccc(Cl)cc1S(=O)(=O)n1cnc2ccccc21	-5.8	-0.1	1.5	-2.3	-2.4	·	·
Cc1ccc(C(=O)NCc2ccccc2F)cc1S(=O)(=O)N1CCCC1	-30.5	0.8	2.1	-10.5	11.8	·	·
O=C(Nc1ccc2nc(SCCOc3ccccc3Cl)sc2c1)c1cccs1	·	2.3	·	·	-7.4	·	·
CCN(CC(=O)Nc1ccccc1C(F)(F)F)C(=O)c1ccc2c(=O)n3c(nc2c1)CCC3	-6.1	1.2	0.7	2.0	8.2	·	·
CCOc1ccc(NC(=O)Cn2c(=O)n(Cc3nc(-c4ccccc4)no3)c(=O)c3ccccc32)cc1	·	0.8	·	·	-2.5	·	·
OCCN1CCN(c2ncnc3sc4c(c23)CCCC4)CC1	0.0	0.9	7.1	-3.5	15.6	·	·
CCN1CCCC1CNC(=O)c1cc(OC)c(OC)c(OC)c1 (configuration not stated)	-18.6	0.5	0.3	-37.1	-21.4	·	·
Cc1ccc(NC(=O)CSCC(=O)NNC(=O)c2ccoc2C)cc1	-12.0	1.7	-9.0	7.1	12.4	·	·
COc1ccc(CNc2ccc3cc(S(=O)(=O)N4CCCCC4)ccc3n2)cc1	·	·	·	·	-3.2	·	·
CCCCn1c2ccccc2c2nnc(SCC(=O)Nc3ccc(NC(C)=O)cc3)nc21	·	-0.7	·	·	7.0	·	·
O=C(CCc1ccc(O)c(O)c1)NNC(=S)NCCc1ccccc1	29.1	46.4*	9.8	7.8	-24.5	?	13.0%
C=CCN(CC=C)CCOc1cc(C)ccc1[N+](=O)[O-]	-8.1	20.7	-3.0	-3.1	-28.5	7.5%	5.9%
CC1CCN(C(=O)Cn2c(SCC(=O)Nc3ccc(F)cc3)nc3ccccc32)CC1	·	1.4	·	·	3.0	·	·
CCOc1ccccc1CN1CCc2nc(N3CCN(c4ccccc4F)CC3)ncc2C1	·	3.1	·	·	·	·	·
COc1cccc(Cn2c(=O)n(-c3cc(C)cc(C)c3)c(=O)c3oc4ccccc4c32)c1	·	-1.1	·	·	-0.8	·	·
CCc1ccc(CN2CCCC(CCC(=O)N3CCN(c4ccccn4)CC3)C2)o1 (configuration not stated)	-21.7	25.2	0.6	-20.1	-16.7	-14.6%	-1.3%
SMILES	D2 antag	D2 ag-1	D2 ag-2	D2 PAM-1	D2 PAM-2	D3 arrestin ag	D2 ag-3
O=C(Cn1c(=O)c2cccn2c2ccc(F)cc21)NCCCN1CCN(c2ccccc2F)CC1	81.8*	78.9*	?	-33.8	-19.2	4.4%	?
COC(=O)c1ccc(S(=O)(=O)NCCSc2nnc3c4ccccc4n(C)c3n2)cc1	28.4	-0.9	-0.7	-8.1	6.4	16.6%	8.8%
CCc1ccc(OCC(O)CN2CCN(c3ccccc3)CC2)cc1 (configuration not stated)	109.5*	74.1*	?	-12.4	-13.2	?	?
c1cnc(N2CCN(Cc3c[nH]c4ccccc34)CC2)nc1	83.4*	86.2*	?	?	-28.3	4.1%	?
CCSC1=N/C(=C\c2ccc3c(c2)OCO3)C(=O)S1	30.4*	0.8	1.0	6.1	-4.9	6.7%	-1.0%
COc1ccccc1OCCCn1c(=O)oc2ccc(C)cc21	-7.2	0.5	-1.9	0.7	4.1	·	·
c1ccc2c(c1)CCN(Cc1nnnn1Cc1ccc3c(c1)OCO3)C2	23.5	68.2*	?	15.5	-24.1	1.8%	?
Cc1ccc(NC(=O)C(NS(=O)(=O)c2ccc3c(c2)CCC(=O)N3)c2ccccc2)cc1C (configuration not stated)	·	0.3	·	·	6.9	·	·
COc1cccc(CN2CCC(C(=O)N3CCN(c4ccccc4F)CC3)CC2)c1OC	-13.6	26.8	3.5	-8.2	8.6	1.8%	7.9%
O=[N+]([O-])c1ccc(/C=C/C2=NN(c3ccccc3)C(c3ccco3)C2)cc1 (configuration not stated)	26.1	51.0*	-9.2	-4.2	10.8	6.7%	9.4%
COc1ccccc1N1CCN(CCCCOc2cccc3ccccc23)CC1	73.1*	34.5*	0.6	-41.7	-19.1	-3.3%	16.7%
Cc1cc(=O)oc2ccc(OCC(=O)NCc3ccco3)cc12	-10.6	0.1	-2.5	-12.3	-3.0	·	·
Cc1nn(-c2ccccc2)c(C)c1C(=O)OCC(=O)Nc1ccccc1Cl	·	·	-2.3	0.6	·	·	·
Cc1nc2ccc(S(=O)(=O)NCC(=O)Nc3ccc(F)cc3F)cc2s1	·	-1.0	·	·	11.1	·	·
O=C(Nc1c(C(=O)N2CCCCC2)cnn1-c1ccccc1)c1ccccc1F	-16.2	0.6	-3.4	-9.0	0.7	·	·
